This is an account of results in PubChem BioAssay AID1259400 (National Center for Advancing Translational Sciences (NCATS), 2018).

Out of some 350,000 compounds screened, about 2,100 (0.6%) were called active. Inconclusive results (about 1%) are left out.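 How the source made its calls: active means activity change of -60% or lower, but not beyond a set lower limit; inconclusive means change between -60% and -40%, or beyond the set limit; inactive means change above -40%.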 Only a selection was taken, and actives are over-represented in it overall.
On the % scale 0 is the no-effect control and ±100 the full control effect.

Sequence of Relaxin receptor 1 (Homo sapiens) (Q9HBX9 whole entry, looked up): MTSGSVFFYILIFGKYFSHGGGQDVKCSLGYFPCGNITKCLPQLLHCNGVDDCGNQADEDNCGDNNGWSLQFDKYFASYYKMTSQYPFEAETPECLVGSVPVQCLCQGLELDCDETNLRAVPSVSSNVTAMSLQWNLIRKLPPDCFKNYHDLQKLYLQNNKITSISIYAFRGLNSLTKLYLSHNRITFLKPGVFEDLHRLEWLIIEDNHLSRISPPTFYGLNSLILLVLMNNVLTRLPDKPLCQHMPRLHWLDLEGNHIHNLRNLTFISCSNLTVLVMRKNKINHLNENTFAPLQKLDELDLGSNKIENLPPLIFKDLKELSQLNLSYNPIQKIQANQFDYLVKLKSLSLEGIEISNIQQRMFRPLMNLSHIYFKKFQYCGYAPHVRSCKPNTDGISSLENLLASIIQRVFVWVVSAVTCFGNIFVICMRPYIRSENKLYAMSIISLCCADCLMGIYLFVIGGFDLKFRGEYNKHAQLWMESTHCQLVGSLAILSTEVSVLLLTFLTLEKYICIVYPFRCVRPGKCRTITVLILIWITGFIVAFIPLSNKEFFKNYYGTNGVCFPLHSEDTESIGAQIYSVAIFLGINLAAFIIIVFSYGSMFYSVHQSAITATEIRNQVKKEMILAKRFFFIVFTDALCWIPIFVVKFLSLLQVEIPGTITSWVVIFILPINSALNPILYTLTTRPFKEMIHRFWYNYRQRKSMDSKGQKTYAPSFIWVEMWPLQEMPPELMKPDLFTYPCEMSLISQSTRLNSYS

This assay addresses Relaxin receptor 1 (Homo sapiens) (UniProt Q9HBX9). As to the kind of experiment: qHTS Assay for Antagonists of the Relaxin Receptor RXFP1. As to conditions: HEK293-RXFP1, relaxin-stimulated cAMP HTRF, 30 min; at 57.5 µM; active compounds read low. A general note: In qHTS, concentration-response curves come from the screen itself.
Consider `O=C(CSc1nc(=O)[nH]c2c1CCCC2)Nc1cc(C(F)(F)F)ccc1Cl`, for which the activity change, negative = inhibition is 6.44% (inactive).
For `Cc1cc(C)n2nc(SCC(N)=O)nc2n1` the value was -10.1% (inactive); for `C[C@@H]1CCC[C@H](C)N1CCCC(O)(c1ccccc1)c1ccccn1` (some centres undefined), 5.21% (inactive).
For `Cc1ccn2c(-c3csc(Nc4ccc(C(=O)O)cc4)n3)c(C)nc2c1` the value was 6.41% (inactive); for `Nc1nonc1-n1nnc(C(=O)N/N=C\c2ccncc2)c1CN1CCCCC1`, 7.31% (inactive).
For `CCCCNC(=O)c1ccc(-n2c(=S)[nH]c3ccccc3c2=O)cc1` the value was -80.7% (active).
On to `CC(C)Cn1c(=O)c2ccccc2n2c(CCC(=O)N3CCN(c4cccc(Cl)c4)CC3)nnc12`, for which the activity change, negative = inhibition was -87.5% (active).
As for `O=C(NNC(=O)C1CCC1)c1ccccc1`, the activity change, negative = inhibition was -1.83% (inactive).
In the case of `O=C(Nc1c(C(=O)N2CCN(c3ccc(F)cc3)CC2)oc2ccccc12)c1ccco1`, the activity change, negative = inhibition was -14.5% (inactive).
For `COc1ccc(NC(=O)CSc2nccn2C2CCCC2)cc1OC` the value was 6.9% (inactive).
Turning to `COc1ccc(Cn2ccn(Cc3cccc(OC)c3)c(=O)c2=O)cc1`, the activity change, negative = inhibition was 1.35% (inactive).
For `Cc1cccc(NC(=O)Nc2ccc3c(c2)OCO3)n1`, the activity change, negative = inhibition was 6.53% (inactive).
In the case of `Cc1ccc(C2c3[nH]c4ccccc4c3CCN2C(=O)c2cccc(C)c2)cc1` (centres undefined) it was -10.4% (inactive).
In the case of `CCOC(=O)c1cc(-c2ccccc2)n(-c2cccc(C(=O)Nc3cc(OC)cc(OC)c3)c2)c1C` it was -10.5% (inactive); in that of `COc1ccccc1Nc1c2c(nc3ccc(NC(=O)/C=C/c4cc(OC)c(OC)c(OC)c4)cc13)CCCC2`, 5.51% (inactive).
In the case of `C/C=C/C=N/NC(=O)c1ccncc1` it was 14.4% (inactive); in that of `Cc1cc(NC(=O)CSc2ncc(C(F)(F)F)cc2Cl)no1`, -64.7% (active); in that of `Cc1ccc(Nc2c(-c3ccc(Cl)cc3)nc3sccn23)c(C)c1`, -23.7% (inactive).
As to `CC(C)c1ccc(C2CC(=O)N3CN(C4CCCCC4)CSC3=C2C#N)cc1` (centres undefined), the activity change, negative = inhibition was -4.73% (inactive).
In the case of `Cc1ccc(-c2nc3cccc(C)n3c2Nc2ccc3c(c2)OCCO3)cc1` it was 3.27% (inactive); in that of `Cc1cc(NC(=O)c2cccc(Cl)c2)ccc1-c1cc2ccccc2oc1=O`, -4.13% (inactive); in that of `CCc1nc2ccc(C(=O)N3CCN(c4cc(Cl)ccc4C)CC3)cc2nc1CC`, -64.4% (active).
On to `Cc1ccc(-n2nc(CO)c(C(=O)NCCc3ccccc3)n2)cc1`, for which the activity change, negative = inhibition is -19.5% (inactive).
In the case of `COc1cc(/C=C2/C(=O)NN(c3ccc(F)cc3)C2=O)cc([N+](=O)[O-])c1O` it was -12.2% (inactive).
